Laboratory results: PubChem BioAssay
“And” between values parts separate entries of the source, which are not always exact repeats. Equal entries are not always repeated. For some of these results: Entries with a potency or affinity are not part of this list. The source made the active and inactive calls. Unless noted, the rule behind the calls is not given here.

Key:
[1] = polyglutamine-triggered caspase-3 activation inhibitors, cell-based (AID 1583); conditions: polyglutamine-induced caspase-3 activation, cell assay; stronger effect = higher value;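 tested at 10 µM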
[2] = suppressors of polyQ aggregation in yeast, 75Q-TubU reporter (AID 1593); conditions: Yeast 75Q polyglutamine aggregation reporter
[3] = rescue of polyQ-huntingtin neuronal dysfunction in worms, whole organism, C. elegans mechanosensory neurons, N-terminal huntingtin (AID 1599); conditions: touch response, stronger effect = higher value
[4] = inhibitors of mitochondrial cytochrome c release, biochemical, purified mitochondria (AID 1603); conditions: stronger effect = lower value;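 note: mouse liver mitochondria challenged with calcium chloride; signal normalized to the plate average as 100%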
[5] = inhibitors of polyQ protein aggregation (AID 1604); conditions: polyglutamine-induced protein aggregation inhibition assay; stronger effect = higher value; tested at 2.5 µM
[6] = enhancers of glutamate uptake in motor neurons, MN-1 cell line (AID 1612); conditions: MN-1 motor neuron cells, stronger effect = higher value;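 note: tested at 1 µM final; 0% = mean of DMSO vehicle wells on each plate; positive means more glutamate uptake than control and negative means less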
[7] = suppressors of polyglutamine aggregation in yeast, 75Q-TubH (AID 1616); conditions: S. cerevisiae 75Q-TubH polyglutamine aggregation suppression; stronger effect = higher value
[8] = Cy5 fluorescence interference with SSB-bound oligo, artefact control for HCV NS3 helicase inhibitor project, biochemical, NIH Clinical Collection, E. coli SSB (AID 743268)
[9] = system: Hepatitis C virus NS3 helicase; assay: HCV NS3 helicase inhibitors, primary screen, biochemical, fluorescence polarization, NIH Clinical Collection (AID 743270); conditions: NS3 helicase binding to Cy5-dT15 DNA, stronger effect = higher value, concentration not given here
[10] = target: Single-stranded DNA-binding protein (Escherichia coli (strain K12)) (UniProt P0AGE0); assay: E. coli SSB displacement from DNA, counter-screen for HCV NS3 helicase inhibitor project, biochemical, fluorescence polarization, NIH Clinical Collection (AID 743271; in the data active = inhibition above about 28%); conditions: stronger effect = higher value, concentration not given here
[11] = fluorescence interference in NS3h assay format, artefact control for HCV NS3 helicase inhibitor project, biochemical, NIH Clinical Collection (AID 743272); conditions: fluorescence interference counterscreen, stronger effect = lower value;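 note: HCV NS3 helicase with a Cy5 labelled single stranded DNA probe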
[12] = modulation of C. elegans fzo-1 (AID 1259413);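 note: fzo-1 mutant C. elegans worms in liquid wells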; conditions: C. elegans fzo-1 modulator screen, mean read-out; stronger effect = higher value
[13] = target: NAD(+) hydrolase SARM1 (Homo sapiens) (UniProt Q6SZW1); assay: SARM1 TIR NADase inhibitors, cell lysate, NAD-Glo luminescence (AID 1508614;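 active = compound whose remaining NAD level is above about 45 nM, limit read from the data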;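 note: higher remaining NAD means stronger inhibition of SARM1 NADase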); conditions: SAM-TIR HEK293T lysate NADase, at 1 µM, stronger effect = higher value
NAD(+) hydrolase SARM1 (Homo sapiens), sequence (Q6SZW1 whole entry, looked up, the tested form may be a part): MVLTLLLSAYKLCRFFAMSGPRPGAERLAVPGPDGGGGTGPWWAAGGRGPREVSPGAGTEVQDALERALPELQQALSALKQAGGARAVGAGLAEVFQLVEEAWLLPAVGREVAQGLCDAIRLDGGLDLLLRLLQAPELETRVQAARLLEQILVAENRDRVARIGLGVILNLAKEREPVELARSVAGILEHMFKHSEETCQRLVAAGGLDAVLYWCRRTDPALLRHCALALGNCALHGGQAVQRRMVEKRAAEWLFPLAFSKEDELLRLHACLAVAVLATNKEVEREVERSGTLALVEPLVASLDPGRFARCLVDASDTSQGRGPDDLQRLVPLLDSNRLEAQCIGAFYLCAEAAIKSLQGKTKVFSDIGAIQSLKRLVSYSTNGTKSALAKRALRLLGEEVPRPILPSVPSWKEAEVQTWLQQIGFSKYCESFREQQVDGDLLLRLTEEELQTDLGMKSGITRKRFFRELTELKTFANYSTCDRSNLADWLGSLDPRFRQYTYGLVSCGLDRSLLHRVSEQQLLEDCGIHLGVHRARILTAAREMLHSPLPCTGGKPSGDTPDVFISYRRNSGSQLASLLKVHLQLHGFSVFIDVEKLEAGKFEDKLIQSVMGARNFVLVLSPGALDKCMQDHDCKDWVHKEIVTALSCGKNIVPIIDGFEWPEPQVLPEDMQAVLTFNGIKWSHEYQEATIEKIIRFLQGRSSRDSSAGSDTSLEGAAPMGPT

[14] = target: Mitogen-activated protein kinase 7 (Homo sapiens) (UniProt Q13164); assay: ERK5 transactivation activators in reporter cells, primary screen, cell-based, HTS (AID 1508626;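 active = luciferase signal above three times the same-plate solvent-only control wells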;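 note: luciferase driven by Gal4-ERK5 fusion binding five Gal4 sites before minimal TATA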); conditions: HeLa Gal4-ERK5 transactivation, 18 h, at 5 µM, stronger effect = higher value
Mitogen-activated protein kinase 7 (Homo sapiens), sequence (Q13164 whole entry, looked up, the tested form may be a part): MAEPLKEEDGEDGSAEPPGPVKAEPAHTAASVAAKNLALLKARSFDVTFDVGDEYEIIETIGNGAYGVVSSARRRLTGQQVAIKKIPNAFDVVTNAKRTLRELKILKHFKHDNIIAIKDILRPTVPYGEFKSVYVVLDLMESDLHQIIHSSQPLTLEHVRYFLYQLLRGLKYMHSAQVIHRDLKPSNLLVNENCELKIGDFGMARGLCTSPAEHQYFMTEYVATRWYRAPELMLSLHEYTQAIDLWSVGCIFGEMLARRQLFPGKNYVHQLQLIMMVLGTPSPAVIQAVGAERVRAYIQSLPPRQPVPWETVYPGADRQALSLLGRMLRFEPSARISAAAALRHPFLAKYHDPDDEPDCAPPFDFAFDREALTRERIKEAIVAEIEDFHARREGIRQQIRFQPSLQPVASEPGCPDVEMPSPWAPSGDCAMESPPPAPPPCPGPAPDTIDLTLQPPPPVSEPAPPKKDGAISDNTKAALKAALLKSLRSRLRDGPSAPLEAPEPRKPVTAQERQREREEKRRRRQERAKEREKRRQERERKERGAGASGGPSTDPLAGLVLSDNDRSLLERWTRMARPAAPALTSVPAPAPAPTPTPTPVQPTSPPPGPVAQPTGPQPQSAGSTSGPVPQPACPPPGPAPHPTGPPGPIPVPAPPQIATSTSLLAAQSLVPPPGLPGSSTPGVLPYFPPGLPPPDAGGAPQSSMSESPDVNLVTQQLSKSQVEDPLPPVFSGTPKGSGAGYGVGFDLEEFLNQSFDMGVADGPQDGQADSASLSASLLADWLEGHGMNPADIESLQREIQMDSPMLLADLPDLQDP

[15] = viability rescue of complex I mutant cybrids, primary screen, cell-based, galactose medium, ATP luminescence (AID 1645843;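 active = z-score of at least 1.8 in each of two replicates, scored against plate mean and spread of sample wells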;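 note: positive z means more ATP and so rescue of galactose-driven cybrid death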); conditions: complex I mutant cybrid cells, 72 h, stronger effect = higher value
[16] = ICB984 medulloblastoma cell growth inhibition, synergistic combos for chromothripsis tumors, cisplatin or BGB combos (AID 1671451); conditions: ICB984 medulloblastoma cells, drug combinations, stronger effect = higher value;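 note: cells exposed for 96 hours before readout; 0% = vehicle DMSO and 100% = killing by high DMSO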
[17] = system: R275C/beta2Delta; assay: modulators of BK channel variants, profiling panel, selectivity assay, cell-based, U2OS BacMam, thallium flux, beta subunits (AID 1259406;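 active = thallium flux through the channel raised or lowered by more than 3 SD from vehicle-only wells, actives on both sides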;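 note: initial slope of Thallos dye fluorescence rise after thallium is added; log ratio against the mean of 0.3% DMSO vehicle wells on the same plate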); conditions: at 30 µM
[18] = system: R275C/beta4; assay: as above; conditions: at 30 µM
[19] = system: R275C/Slo1WT/beta2; assay: as above; conditions: at 30 µM
[20] = hESC survival regulators, cell-based (AID 493140); conditions: human embryonic stem cell survival screen; stronger effect = higher value;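 note: cells exposed to compounds for four days before counting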
[21] = measured here: 5 uM single agent, at 5 µM

CS(=O)(=O)OCCCCOS(C)(=O)=O
inhibition [1]: 27.2% | score [2]: 1.46 | rescue above control [3]: -1.18 | cytochrome c release ratio [4]: 0.62 | inhibition of aggregation [5]: 54% | glutamate uptake change [6]: 14.5% | aggregation suppression score [7]: 1.4 | fluorescence ratio [8]: 1.02 (inactive) | inhibition [9]: -12.3% (inactive) | inhibition [10]: -0.48% (inactive) | fluorescence ratio [11]: 0.92 (inactive) | mean signal [12]: 241 (inactive) | remaining NAD [13]: 10 nM (inactive) | luciferase signal [14]: 52 AU (inactive) | z-score [15]: 0.925 (inactive) | inhibition ([16]; BGB IC20 combo, at 0.005 µM): -15.4% and -25.1% | inhibition ([16]; BGB IC40 combo, at 0.005 µM): -13.7% and -14% | inhibition ([16]; BGB IC40 combo, at 0.05 µM): -7.43% and 3.18% | inhibition ([16]; at 0.5 µM): -25.5% (inactive) and -7% (inactive) | inhibition ([16]; cisplatin combo, at 0.05 µM): -11.3% and 3.18% | inhibition ([16]; cisplatin combo, at 0.5 µM): -9.08% and -3.26% | inhibition ([16]; cisplatin combo, at 5 µM): -50.4% and -16.4% | inhibition [16, 21]: -29.1% and 6.4% | log fold change Tl+ flux [17]: 0.0365 (inactive) | log fold change Tl+ flux [18]: -0.0126 (inactive) | log fold change Tl+ flux [19]: 0.0135 (inactive)

CC12CC3CC(C)(C1)CC(N)(C3)C2
inhibition [1]: 12.5% | score [2]: 1.59 | rescue above control [3]: -2.96 | cytochrome c release ratio [4]: 1.07 | inhibition of aggregation [5]: 35% | glutamate uptake change [6]: 2.56% | aggregation suppression score [7]: 1.45 | survival [20]: 11.7 (inactive) | fluorescence ratio [8]: 1.02 (inactive) | inhibition [9]: -1.36% (inactive) | inhibition [10]: -0.48% (inactive) | fluorescence ratio [11]: 1.02 (inactive) | mean signal [12]: 254 (inactive) | remaining NAD [13]: 10 nM (inactive) | luciferase signal [14]: 40 AU (inactive) | z-score [15]: -0.41 (inactive) and 0.5 (inactive) and -0.635 (inactive) | log fold change Tl+ flux [17]: 0.0488 (inactive) | log fold change Tl+ flux [18]: 0.0101 (inactive) | log fold change Tl+ flux [19]: -0.103 (inactive)

O=C(O)CCCc1ccccc1
fluorescence ratio [8]: 0.99 (inactive) | inhibition [9]: -2.27% (inactive) | inhibition [10]: 1.05% (inactive) | fluorescence ratio [11]: 0.92 (inactive) | mean signal [12]: 232 (inactive) | remaining NAD [13]: 10 nM (inactive) | z-score [15]: -0.305 (inactive) and -0.05 (inactive) and 0.3 (inactive) | inhibition ([16]; BGB IC20 combo, at 0.005 µM): -2.57% | inhibition ([16]; BGB IC40 combo, at 0.005 µM): -13.4% | inhibition ([16]; BGB IC40 combo, at 0.05 µM): 6.23% | inhibition ([16]; at 0.5 µM): -32.1% (inactive) | inhibition ([16]; cisplatin combo, at 0.05 µM): 3.61% | inhibition ([16]; cisplatin combo, at 0.5 µM): -38.8% | inhibition ([16]; cisplatin combo, at 5 µM): -20.8% | inhibition [16, 21]: -6.76% | log fold change Tl+ flux [17]: -0.0698 (inactive) | log fold change Tl+ flux [18]: 0.032 (inactive) | log fold change Tl+ flux [19]: 0.0104 (inactive)

NNCCc1ccccc1
inhibition [1]: 3.3% | score [2]: 0.97 | rescue above control [3]: -3.55 | cytochrome c release ratio [4]: 1.02 | inhibition of aggregation [5]: 15.4% | glutamate uptake change [6]: 2.77% | aggregation suppression score [7]: 1.47 | survival [20]: 9.5 (inactive) | fluorescence ratio [8]: 0.99 (inactive) and 1.14 (inactive) | inhibition [9]: 1.19% (inactive) and -5.91% (inactive) | inhibition [10]: -0.87% (inactive) and -0.48% (inactive) | fluorescence ratio [11]: 0.96 (inactive) and 1.02 (inactive) | mean signal [12]: 213 (inactive) | remaining NAD [13]: 10 nM (inactive) | luciferase signal [14]: 44 AU (inactive) | z-score [15]: 0.14 (inactive) and 0.22 (inactive) and 0.6 (inactive) | log fold change Tl+ flux [17]: -0.0402 (inactive) | log fold change Tl+ flux [18]: -0.0112 (inactive) | log fold change Tl+ flux [19]: 0.022 (inactive)
